Bioassay records deposited in PubChem BioAssay by National Center for Advancing Translational Sciences (NCATS).
GLA inh pH 4.5: inhibitors of human alpha-galactosidase A at pH 4.5; P06280; purified enzyme, 4-MU-alpha-Gal fluorescence, pH 4.5; activity change, negative = inhibition, % at 105 µM; 230,000 tested, under 10 active;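 note: 0% = full activity with enzyme and -100% = basal without enzyme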
Target sequence (P06280 whole entry, looked up): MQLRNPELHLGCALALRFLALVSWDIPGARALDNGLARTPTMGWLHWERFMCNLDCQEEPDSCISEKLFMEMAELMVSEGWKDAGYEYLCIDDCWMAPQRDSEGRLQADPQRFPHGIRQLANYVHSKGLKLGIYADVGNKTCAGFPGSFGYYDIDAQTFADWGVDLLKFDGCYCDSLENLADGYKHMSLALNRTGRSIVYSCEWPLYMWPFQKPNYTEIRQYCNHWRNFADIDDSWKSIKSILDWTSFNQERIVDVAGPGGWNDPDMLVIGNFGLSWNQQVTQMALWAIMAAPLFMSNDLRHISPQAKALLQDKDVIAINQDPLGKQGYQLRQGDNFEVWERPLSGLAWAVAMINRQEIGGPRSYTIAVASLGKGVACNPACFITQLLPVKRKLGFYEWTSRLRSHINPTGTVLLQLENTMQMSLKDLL
N370S GC: N370S glucocerebrosidase modulation, Gaucher chaperone candidate. P04062. N370S GC spleen homogenate, 4MU-glucoside fluorescence. Potency, µM (highest dose often 59.4 µM), for the others: top-dose activity change, negative = inhibition, most hits filed as inhibitors. 330,000 tested, 0.092% active;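 note: potency is the fitted concentration of half-maximal effect; 0% = full enzyme activity and -100% = no enzyme basal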
GAA spleen mod: inhibits or activates alpha-glucosidase in human spleen homogenate; human spleen homogenate, 4-MU-alpha-glucoside fluorescence; AID 2112; P10253; 240,000 tested, 0.006% active; Potency, µM (titrated, usually from 79.9 µM), inactives show at the highest dose activity change, negative = inhibition, hits mostly inhibitors;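 note: potency is the fitted concentration of half-maximal effect; 0% = enzyme with vehicle and -100% = no enzyme basal signal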
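Enzyme source: human spleen homogenate, 1 ug/well. Buffer 50 mM citric acid/K phosphate pH 5.0, 0.01% Tween-20. 4-MU-alpha-glucoside 1 mM; 37 C x 40 min; NaOH/glycine stop; fluorescence.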
GAA glycogen: alters human alpha-glucosidase cleavage of glycogen; P10253; 300,000 tested, 0.38% active; recombinant GAA, glycogen substrate, Amplex Red glucose oxidase fluorescence; Potency, µM (titrated, usually from 76.4 µM), inactives show at the highest dose activity change, negative = inhibition, most hits filed as inhibitors;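 note: potency is the fitted concentration of half-maximal effect; 0% = full enzyme reaction and -100% = no-enzyme basal signal; the screen sought inhibitors and activators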
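Recombinant human enzyme (4 nM); glycogen substrate; 37 C, 40 min, pH 5.0. Readout: coupled glucose oxidase/Amplex Red fluorescence.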
GLA spleen mod: alpha-galactosidase A (human) modulation | 240,000 tested, 0.008% active | human spleen homogenate, 4MU-alpha-Gal fluorescence, 40 min | P06280 | Potency, µM (titrated, usually from 80 µM), inactives show at the highest dose activity change, negative = inhibition, usual class: inhibitors;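 note: potency is the fitted concentration of half-maximal effect; 0% = enzyme with vehicle and -100% = no enzyme basal signal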
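Inhibition or activation of alpha-galactosidase in human spleen homogenate is scored by 4-MU fluorescence after 40 min at 37C, pH 5.0, with 1 mM substrate. AC50s come from concentration-response fitted to the Hill equation.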
GAA inhib: blocks human lysosomal alpha-glucosidase. 200,000 tested, 0.005% active. Potency, µM (highest dose often 76.9 µM), without a hit: at the top dose activity change, negative = inhibition, hits mostly inhibitors. purified human GAA, 4-MU-alpha-glucoside fluorescence. P10253;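 note: potency is the fitted concentration of half-maximal effect; plate controls were uninhibited enzyme wells for no effect and no-enzyme background for full effect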
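Activity normalized between no-enzyme (basal) and enzyme-only wells. Conditions: 4 nM human enzyme, 400 uM fluorogenic substrate, citrate/phosphate pH 5.0 with Tween-20, 20 min room temperature, compounds up to 77 uM.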
* hit, by the source's call; [ ] = dose if it differs, or a comment. Hits are enriched below; roughly 0.43% of the tested compounds scored in any of these assays. Calls come from the whole dose curve; as a rule, active = well fitted curve in the direction sought with a large enough effect; inconclusive = small, poorly fitted or top-dose-only effect, or another doubt; inactive = no such curve, though single readings can be large; an effect the other way counts as inactive or inconclusive.

COc1cccc2sc(NNC(=O)C3COc4ccccc4O3)nc12 (stereo not drawn) was read as GLA inh pH 4.5 -2.8, N370S GC 22.6%, GAA spleen mod -6.1%, GAA glycogen -17.1%, GLA spleen mod -4.9% and GAA inhib -1.4%.
CS(=O)(=O)NNC(=O)c1cc2cc3ccccc3nc2s1 was read as GLA inh pH 4.5 -2.3, N370S GC 7.4%, GAA spleen mod 5.4%, GAA glycogen 15.7µM*, GLA spleen mod 5.4% and GAA inhib -6.4%.
`Cn1c(CNc2ccccc2O)nc2ccccc21` gave GLA inh pH 4.5 -0.9, N370S GC 11.2%, GAA spleen mod -5.6%, GAA glycogen 14µM*, GLA spleen mod -6.2% and GAA inhib 4.1%[15.4 µM].
`N#CCCCS(=O)(=O)c1nnnn1-c1ccc(Br)cc1` gave GLA inh pH 4.5 -10.9, N370S GC -10.0%, GAA spleen mod -4.4% and GLA spleen mod 0.7%.
`C#CC(C)OC(=O)Nc1cccc(Cl)c1` (stereo not drawn) gave N370S GC -0.3%, GAA spleen mod 6.2% and GLA spleen mod -5.3%.
Screening CCCC(=O)NCCc1c(I)[nH]c2ccc(OC)cc12 returned N370S GC -3.9%, GAA spleen mod -1.2% and GLA spleen mod -10.1%.
For CC1(C)Cc2c(c(-c3ccccc3)nc3[nH][nH]c(=O)c23)CO1 the results were GLA inh pH 4.5 0.2, N370S GC 1.5%, GAA spleen mod -4.8%, GAA glycogen 5.01µM*, GLA spleen mod 6.6% and GAA inhib -2.3%.
Screening CCN(C(=O)CN1CCN(c2ccccc2O)CC1)c1c(N)n(Cc2ccccc2)c(=O)[nH]c1=O returned GLA inh pH 4.5 2.1, N370S GC 16.0%, GAA spleen mod 2.2%, GAA glycogen 9.92µM*, GLA spleen mod -1.6% and GAA inhib -5.8%.
Screening COC(=O)c1c(C)sc(-c2c(-c3ccc4c(c3)OCCO4)[nH]c3[nH]c(=O)[nH]c(=O)c23)c1O returned GAA glycogen 25.1µM*.
Screening C/C(CC(=O)Nc1ccc(C)c(Cl)c1)=N\NC(=O)c1ccncc1 returned GLA inh pH 4.5 -6.7, N370S GC -12.3%, GAA glycogen -23.4%, GLA spleen mod -1.9% and GAA inhib -4.2%.
Cc1cc(C(C#N)c2ccccc2)n2ncnc2n1 (stereo not drawn) was read as GLA inh pH 4.5 2.4, N370S GC 1.3%, GAA spleen mod 1.8%, GAA glycogen 24.9µM*, GLA spleen mod 7.6% and GAA inhib inconclusive.
`CSCC[C@H](N)C(=O)N[C@@H](CCC(=O)O)C(=O)N[C@H](C(=O)NCC(=O)N[C@@H](Cc1c[nH]c2ccccc12)C(=O)N[C@@H](Cc1ccc(O)cc1)C(=O)N[C@@H](CCCNC(=N)N)C(=O)N[C@@H](CO)C(=O)N1CCC[C@H]1C(=O)N[C@@H](Cc1ccccc1)C(=O)N[C@@H](CO)C(=O)N[C@@H](CCCNC(=N)N)C(=O)N[C@H](C(=O)N[C@H](C(=O)N[C@@H](Cc1cnc[nH]1)C(=O)N[C@@H](CC(C)C)C(=O)N[C@@H](Cc1ccc(O)cc1)C(=O)N[C@@H](CCCNC(=N)N)C(=O)N[C@@H](CC(N)=O)C(=O)NCC(=O)N[C@@H](CCCCN)C(=O)O)C(C)C)C(C)C)C(C)C` gave N370S GC -2.4%, GAA spleen mod 2.5% and GLA spleen mod -4.9%.
`CC(=O)Oc1cc2oc(=O)cc(C)c2cc1OC(C)=O` gave GLA inh pH 4.5 inconclusive, N370S GC inconclusive, GAA spleen mod inconclusive, GAA glycogen 7.88µM*, GLA spleen mod inconclusive and GAA inhib inconclusive.
`COc1c(C=O)c(=O)[nH]c2c(OC)cccc12` gave GLA inh pH 4.5 1.5, N370S GC 17.3%, GAA spleen mod -17.0% and GLA spleen mod 5.9%.
For CN1CCN(c2nc(-c3cccs3)nc3ccccc23)CC1 the results were GLA inh pH 4.5 9.1, N370S GC 6.2%, GAA spleen mod -3.1%, GAA glycogen 6.5%, GLA spleen mod -1.5% and GAA inhib -4.9%.
Screening Oc1ccccc1Nc1nc(NCC2CCCO2)c2ccccc2n1 (stereo not drawn) returned GLA inh pH 4.5 -8.7, N370S GC inconclusive, GAA spleen mod 0.5%, GAA glycogen 8.84µM*, GLA spleen mod 3.9% and GAA inhib inconclusive.
Screening COC(=O)C1=C(C)NC(C)=C(C(=O)NCCCN2CCC(c3ccccc3)(c3ccccc3)CC2)C1c1ccc([N+](=O)[O-])cc1 (stereo not drawn) returned N370S GC -6.5%, GAA spleen mod 2.0% and GLA spleen mod 2.6%.
Cc1cc(C(C#N)c2cccc(Cl)c2)n2ncnc2n1 (stereo not drawn) was read as GLA inh pH 4.5 5.2, N370S GC -3.2%, GAA spleen mod -4.5%, GAA glycogen inconclusive, GLA spleen mod 3.4% and GAA inhib 5.3%.
For COc1cc(C(Nc2ccccn2)c2ccc3ccc(C)nc3c2O)cc(OC)c1O (stereo not drawn) the results were GLA inh pH 4.5 -2.8, N370S GC -6.2%, GAA spleen mod 0.6%, GAA glycogen 17.6µM*, GLA spleen mod -1.3% and GAA inhib 3.2%.
Screening Cc1ccc(NC(=S)NNC(=O)c2cn(C)nc2C)cc1 returned GLA inh pH 4.5 -0.7, N370S GC 1.5%, GAA spleen mod 1.6%, GAA glycogen 28µM*, GLA spleen mod -11.5% and GAA inhib -2.7%.
CCCCCCCCCCCCCCC1CO1 (stereo not drawn) was read as N370S GC -0.2%, GAA spleen mod -10.2% and GLA spleen mod -1.0%.
